# Reference: PubChem BioAssay AID1851 (National Center for Advancing Translational Sciences (NCATS), 2009)
# Screen size: about 16,000 compounds; about 5,800 (36%) were called active. Inconclusive results (about 23%) are left out. Calls come from the whole dose curve; as a rule, active = well fitted curve in the direction sought with a large enough effect; inconclusive = small, poorly fitted or top-dose-only effect, or effect the other way; inactive = no such curve, though single readings can be large or run the other way. Some of the results follow.
# Biological target: Cytochrome P450 2C19 (Homo sapiens) (UniProt P33261)
# Sequence (P33261 whole entry, looked up): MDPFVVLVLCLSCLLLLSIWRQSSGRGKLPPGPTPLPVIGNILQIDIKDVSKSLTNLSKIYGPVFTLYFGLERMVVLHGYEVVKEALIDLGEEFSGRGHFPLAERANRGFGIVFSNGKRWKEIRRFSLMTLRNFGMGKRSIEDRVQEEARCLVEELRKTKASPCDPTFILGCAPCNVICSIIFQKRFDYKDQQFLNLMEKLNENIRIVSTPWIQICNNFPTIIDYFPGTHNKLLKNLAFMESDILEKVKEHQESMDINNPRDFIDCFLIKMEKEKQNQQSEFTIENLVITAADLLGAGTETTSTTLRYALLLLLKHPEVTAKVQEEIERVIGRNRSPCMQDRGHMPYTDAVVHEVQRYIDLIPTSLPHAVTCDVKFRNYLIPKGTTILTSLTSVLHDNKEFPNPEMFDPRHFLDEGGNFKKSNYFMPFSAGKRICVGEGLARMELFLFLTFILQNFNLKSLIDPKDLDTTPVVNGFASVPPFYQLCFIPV
# Experiment: Cytochrome panel assay with activity outcomes
# Conditions: recombinant CYP, pro-luciferin dealkylation, luminescence, p450-cyp2c19; series mostly up to 57.1 µM; activity, negative = inhibition: at the top concentration
# Procedure: The P450 gene superfamily is involved in the metabolism and clearance of xenobiotics. This assay used various human CYP P450 isozymes to measure the dealkylation of various pro-luciferin substrates to luciferin. The luciferin is then measured by luminescence after the addition of a luciferase detection reagent. Pro-luciferin substrate concentration in the assay was equal to its KM for its CYP P450 isozyme. Inhibitors and some substrates limit the production of luciferin, and decrease measured luminescence.
# NCGC Assay Protocol Summary:
# 1, Reagent, 2 uL, Isozyme and Pro-Luciferin
# 2, Library compounds, 23 nl, 40 uM to 0.24 nM dilution series
# 3, Controls, 23 nl, Isozyme specific inhibitor
# 4, Reagent, 2 uL, NADPH regeneration solution
# 5, Incubation time, 60 min, Isozyme specific temperature
# 6, Reagent, 4ul, Detection reagent
# 7, Incubation time, 20 min, Isozyme specific temperature
# 8, Detection, 1 sec, ViewLux luminescent read
# The luciferase-based P450-GloTM Screening Systems were obtained from Promega (Madison, WI) for CYP 1A2 (V9770), CYP 2C9 (V9790), CYP2 C19 (V9880), CYP 2D6 (V9890), and CYP 3A4 Luciferin-PPXE (V9910) and were adapted for 1,536-well microplates and an automated protocol. The control compounds furafylline for 1A2 (F124), sulfaphenazole for CYP 2C9 (S0758), ketoconazole for CYP 2C19 (K1003), quinidine for 2D6 (Q3625), and ketoconazole for 3A4 (K1003) were purchased from Sigma Aldrich (St. Louis, MO). Recombinant P450 enzymes were obtained from baculovirus constructs expressed in insect cells (BD/Gentest).
# Medium-binding white solid Kalypsys plates used. Mixtures kept on ice. 1A2: 10 nM 1A2, 100 uM Luc-ME, 100 mM KPO4; 2C9: 10 nM 2C9, 100 uM Luc-H, 25 mM KPO4; 2C19: 5 nM 2C19, 10 uM Luc-H EGE, 50 mM KPO4; 2D6: 5 nM 2D6, 30 uM Luc-ME EGE, 100 mM KPO4; 3A4: 10 nM, 25 uM Luc-PPXE. All amounts are reflected in their final concentration, working concentration is 2x.
# NADPH regeneration solution: 1.3 mM NADP+, 3.3 mM glucose-6-phosphate, 3.3 mM MgCl2, 0.4 U/mL glucose-6-phosphate dehydrogenase for all isozymes, 200 mM KPO4 for 3A4. Mixture prepared at RT but kept on ice during automated run.
# RT incubation in auxilliary plate hotel for 1A2, 2D6, and 3A4; 37C for 2C9 and 2C19.
# Keywords: P450, CYP1A2, CYP2C19, CYP2C9, CYP2D6, CYP3A4, Luciferase, MLSMR, MLSCN, NIH Roadmap, qHTS, NCGC
# % is set by controls: 0 for no effect and ±100 for the full control effect.
Compound,AC50,"activity, negative = inhibition"
COc1ccc(NC(=O)CCSc2cc(C)c3ccccc3n2)cc1,7.94 µM (active),
Cn1cccc1C(=O)N1CCC2(CC1)CN(c1ccccn1)C2,,-9.16% (inactive)
CC[C@H](CO)NCCN[C@@H](CC)CO,inactive,
Cn1sc(NC(=O)c2ccccc2)nc1=O,,-23.1% (inactive)
Cc1ccc(Cl)cc1N1CCN(S(=O)(=O)c2ccc3c(c2)OCCO3)CC1,3.98 µM (active),
CC(C)c1cccc2nc3c(c([Si](C)(C)C)c12)Cn1c-3cccc1=O,,-80.6% (inactive)
CCOC(=O)NCc1ccc2c(c1)cc(C)n2C,15.8 µM (active),
CC(C)OC(=O)c1nnn(-c2nonc2N)c1CSc1ccccn1,0.251 µM (active),
O=C(O)C[C@H](Cc1ccc2c(c1)OCO2)C(=O)O,,-29% [at 11.4 µM] (inactive)
O=C(CSCc1c(Cl)cccc1Cl)NCc1cccnc1,3.55 µM (active),
CC[C@@H](CS(=O)(=O)O)[N+](=O)[O-],,45% [at 11.4 µM] (inactive)
O=C(O)C(Cl)(c1ccccc1)c1ccccc1,,-2.62% [at 11.4 µM] (inactive)
COC(=O)c1c(-c2ccc3ccccc3c2)csc1NC(=O)Cc1ccc(OC)c(OC)c1,1.41 µM (active),
COc1ccc(Oc2ncc3ncc(=O)n(CCc4ccccc4)c3n2)cc1,,-24.1% (inactive)
CO[C@H]1COC(=O)[C@H](C)NC(=O)C/C=C\[C@@H](C)[C@@H](NS(=O)(=O)c2ccc(C)cc2)COC(=O)C/C=C\[C@@H]1C,,24.1% [at 11.4 µM] (inactive)
O=C(c1cnc(N2CCN(c3ncccn3)CC2)c2ccccc12)N1CCN(c2ccccn2)CC1,5.01 µM (active),
N#Cc1cccc(-c2cncnc2NCc2cccnc2)c1,3.98 µM (active),
CCOc1c2ccc(C(=O)NC3CCCc4ccccc43)cc2nn1C (stereo not given),,-18.9% (inactive)
O=C(N/N=C/c1c[nH]c2ccccc12)c1ccn(Cc2ccc(Cl)cc2Cl)n1,2 µM (active),
NCCOB(c1ccccc1)c1ccccc1,,-41% (inactive)
CCOCC(=O)Nc1cc(C(=O)Nc2cccc(C)c2C)ccc1Cl,,-20.5% (inactive)
CN(C)Cc1ccccc1-c1cc(NCc2cccs2)ncn1,,7.11% (inactive)

Compound,AC50,"activity, negative = inhibition"
COc1ccccc1N1CCN(Cc2cc(=O)n3ccsc3n2)CC1,17.8 µM (active),
CCCn1c(=O)c2[nH]c(-c3ccc(OCC(=O)NCCN)cc3)nc2n(CCC)c1=O,inactive,
CC1CCCCN1c1nc(-c2ccncc2)nc2ccccc12 (stereo not given),0.355 µM (active),
COc1ccccc1NC(=O)[C@H](COCc1ccccc1)NC(=O)OC(C)(C)C,3.55 µM (active),
CN1CCN(CCCNC(=O)c2ccc(CSCc3cccc(Cl)c3)o2)CC1,,-20.9% (inactive)
O=c1[nH]c(=O)n([C@@H]2C[C@H](O)[C@H](CO)O2)cc1I,,15.4% [at 25.6 µM] (inactive)
CC(C)(C)NS(=O)(=O)c1ccc(NS(=O)(=O)c2ccc(F)cc2)cc1,,4.37% (inactive)
O=C(Nc1ccccc1)/C(=C\c1ccncc1)NC(=O)c1ccccc1,0.126 µM (active),
COc1ccc(-c2nc3cnc(N4CCNCC4)nc3n(Cc3ccc(F)cc3)c2=O)cc1,,-35% (inactive)
O=C(NC1CCN(Cc2ccccc2)CC1)c1ccc(I)cc1,15.8 µM (active),
Cc1[nH]n(-c2ccccc2)c(=O)c1CCOC(=O)c1cccc(C(F)(F)F)c1,3.55 µM (active),
CCCC(=O)Nc1c2c(nn1-c1ccc(C)cc1C)CSC2,8.91 µM (active),
CN(C)C(=O)c1ccc(-c2cncnc2NCCc2cnc[nH]2)cc1,10 µM (active),
CSc1nc(NC2CCCC2)c([N+](=O)[O-])c(NC2CCCC2)n1,5.01 µM (active),
CCOc1ccccc1Nc1nc(-c2sc(NC(=O)c3ccccc3)nc2C)cs1,3.16 µM (active),
COc1ccc(-n2c(=O)c(-c3cn(C)c4ccccc34)nc3cncnc32)cc1,15.8 µM (active),
Cc1ccccc1OCC(O)Cn1c2ccccc2c2ccccc21 (stereo not given),0.631 µM (active),
Cc1cc(Oc2ccccc2)nc(NCc2ccccc2)n1,3.16 µM (active),
S=C(NCc1ccccn1)Nc1cccc(Cl)c1,3.55 µM (active),
COc1cccc(Nc2ncc3nc(C)c(=O)n(C4CC4)c3n2)c1,inactive,
CO[C@H]1COC(=O)[C@@H](Cc2ccccc2)NC(=O)[C@@H](C)COC(=O)CCC[C@@H]1C,,-15.4% [at 11.4 µM] (inactive)
COc1ccc(CNc2nc(-c3ccc(C(=O)N(C)C)cc3)nc3ccccc23)c(OC)c1,15.8 µM (active),

Compound,AC50,"activity, negative = inhibition"
COc1cccc2c1OC1(C)CC2/C(=C(\C)O)C(=O)N1 (stereo not given),,-10.3% (inactive)
O=C(c1cc(C(F)(F)F)cc(C(F)(F)F)c1)N1CCC2(CC1)CCN(c1ncccn1)CC2,,-29.9% (inactive)
O=C1C=C(NCCc2cc(Br)c(O)c(Br)c2)C(=O)c2ncccc21,0.501 µM (active),
Cn1c([N+](=O)[O-])cnc1COC(N)=O,,-41.3% [at 25.6 µM] (inactive)
CS(=O)(=O)N(CC(=O)Nc1cccc(F)c1)c1cccc([N+](=O)[O-])c1,7.94 µM (active),
CC1CCc2c(C(=O)Nc3nccs3)csc2C1 (stereo not given),2.82 µM (active),
CC(C)[C@H]1C(=O)C(C(N)=O)=C(O)[C@]2(O)C(=O)C3=C(O)c4c(O)ccc(N(C)C)c4C[C@H]3C[C@@H]12,,4.29% (inactive)
O=C(c1ccncc1)N1CCC[C@@]2(CCN(c3ccccn3)C2)C1,6.31 µM (active),
C=C(C)C(=O)N1CC2(CC(c3cccc(NC(=O)c4ccccc4)c3)=NO2)C[C@@H]1C(N)=O (stereo not given in full),,-42% (inactive)
Cc1ccc(S(=O)(=O)Nc2nc3ccccc3nc2N2CCc3ccccc3C2)cc1,5.01 µM (active),
Cc1cc2c(nc1C)CCCCN2C[C@H](O)CN1CCCc2nc(-c3ccc(Br)cc3)ccc21,,-10.8% [at 11.4 µM] (inactive)
CC(C)CCNC(=S)NC1CCCC1,10 µM (active),
O=C(Nc1ccccc1C(=O)NCC1CCCO1)c1ccc(Cl)cc1Cl (stereo not given),14.1 µM (active),
COc1ccc(Oc2nccc(-c3ccc(F)cc3)c2C#N)cc1,,-12.6% (inactive)
CO[C@@H]1COC(=O)[C@H](C)NC(=O)[C@@H](C)COC(=O)CCC[C@H]1C,,15.2% [at 11.4 µM] (inactive)
COc1ccccc1CNc1ncnc2ccc(-c3cccc(C#N)c3)cc12,5.01 µM (active),
O=C(O)/C=C\C(=O)Nc1ncn[nH]1,,10.9% [at 11.4 µM] (inactive)
CN1CCc2cc(Cl)c(O)cc2[C@H](c2ccccc2)C1,,-13.6% (inactive)
CCCn1c(C)nc2c(c1=O)c1nc3ccccc3nc1n2CCC1=CCCCC1,8.91 µM (active),
NCCNc1ncnc2ccc(Cl)cc12,,-2.27% [at 11.4 µM] (inactive)
CCCNc1c(F)c(F)c2c(C)c3ccccc3nc2c1F,10 µM (active),
